# Assay outcomes deposited in PubChem by Columbia University Molecular Screening Center.
# HUVEC tox TNFa: HUVEC cytotoxicity counter-screen, TNF alpha stimulated; HUVEC TNFalpha-stimulated, Hoechst cell count, imaging; cell count reduction, % at 2 µM; 93,000 tested, 0.17% active;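 active = cell count reduction exceeding the screen mean by over 5 SD, scaled to untreated wells per plate, cut at about 78% in these data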;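 note: cells counted after 24 h of TNF alpha exposure following the 1 h pretreatment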
# NFkB transloc inh: blocks IL-1B driven NFkB nuclear translocation in HUVEC cells; HUVEC IL-1B NFkB p65 nuclear translocation imaging; inhibition, % at 2 µM; 94,000 tested, 0.43% active;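 active = inhibition above about 30% together with a positive call from visual inspection of the well image, limit read from the data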;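 note: nuclear over cytoplasmic p65 intensity ratio measured by imaging; 0% = IL-1B stimulated DMSO wells and 100% = unstimulated DMSO wells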
# NFkB transloc pot: enhances IL-1B driven NFkB nuclear translocation; HUVEC IL-1B NFkB p65 nuclear translocation imaging; activation, % at 2 µM; 94,000 tested, 0.3% active;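 active = activation above 40%, about the mean plus 3 SD, also judged a hit on visual image review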;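 note: percent activation is computed from the nuclear over cytoplasmic p65 intensity ratio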
# HUVEC tox IL1B: HUVEC cytotoxicity counter-screen, IL-1B stimulated; HUVEC cell count loss, Hoechst imaging; cell count reduction, % at 2 µM; 94,000 tested, 0.41% active; AID 845;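 active = cell count reduction more than 3 SD above the screen-wide mean, cut at about 70% in these data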;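 note: normalized per plate to untreated control cells as the no-loss baseline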
# E-sel TNF inh: blocks E-selectin expression induced by TNF alpha; inhibition, % at 2 µM; AID 1246; HUVEC TNFa-induced E-selectin immunofluorescence, high content; 120,000 tested, 0.71% active;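 active = inhibition above the batch mean plus 3 SD, and confirmed as a hit on visual image review, cut at about 43% in these data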;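 note: 0% = TNF-stimulated DMSO wells and 100% = unstimulated control wells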
# VCAM1 TNFa inh: reduces TNF alpha induced VCAM1 expression in HUVEC | 95,000 tested, 0.48% active | inhibition, % at 2 µM | HUVEC TNFa-induced VCAM-1 immunofluorescence, high-content imaging;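 active = inhibition above the batch mean plus 3 SD, with images confirmed as a hit by eye, cut at about 37% in these data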;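 note: 0% = TNF-stimulated DMSO wells and 100% = unstimulated control wells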
# Starred values were filed as active, the others as inactive; . = no result given. A selection: hits, their analogues and other compounds. The true share with any hit is near 1.7%.
SMILES,HUVEC tox TNFa,NFkB transloc inh,NFkB transloc pot,HUVEC tox IL1B,E-sel TNF inh,VCAM1 TNFa inh
CCOc1ccc(OCC)c(NC(=O)CN2CCN(c3cccc(C)c3)C(C)C2)c1 (stereo not drawn),6,-30,30,1,-4,7
COc1cc2[nH]c(=O)n(CCC(=O)N3CCN(c4cc(Cl)ccc4C)CC3)c(=O)c2cc1OC,1,2,-2,83*,-29,-3
Cc1[nH]c2ccccc2c1Cc1n[nH]c(=S)n1C,4,-3,3,51,5,-23
O=C(NCCCN1CCOCC1)c1sc2ccccc2c1Cl,.,.,.,.,-12,.
Cc1nnc(SCC(=O)NC23CC4CC(CC(C4)C2)C3)n(N)c1=O,.,.,.,.,-26,.
CCC(C)Sc1nc2c(c(=O)[nH]c(=O)n2C)n1C (stereo not drawn),-9,-7,7,91*,6,0
O=C(CCS(=O)(=O)c1ccc(Br)cc1)Nc1ccc2c(c1)OCO2,-4,.,.,.,-44,16
Cc1nnc(SCC(=O)NCc2ccco2)n1Cc1ccccc1,-23,-10,10,-27,-6,22
CN(C(=O)CO/N=C/c1ccc(OC(F)F)cc1)C1CCS(=O)(=O)C1 (stereo not drawn),.,.,.,.,-25,.
COc1ccccc1C1C(C(N)=O)=C(C)Nc2nc(-c3ccccc3Cl)nn21 (stereo not drawn),-38,6,-6,-8,12,0
COC(=O)c1ccccc1Sc1c(/C=N/OC(=O)c2ccccc2)c(C(F)(F)F)nn1C,31,44*,-45,30,10,5
CCC(C)C(=O)NCCc1ccc(S(N)(=O)=O)cc1 (stereo not drawn),.,.,.,.,-40,.
Cc1cc(C(=O)CN2C(=O)NC(c3ccccc3)(c3ccccc3)C2=O)c(C)n1Cc1ccco1,5,1,-1,-6,74*,0
Cc1ccc(C)n1-c1cccc(NC(=O)c2ccccc2)c1,.,.,.,.,93*,.
O=C(COC(=O)CCc1nc2ccccc2s1)NC(=O)NCc1ccco1,.,.,.,.,-14,.
Cc1ccc(C(C(=O)NC2CCCC2)N(Cc2ccco2)C(=O)CCC(=O)Nc2cc(C)on2)cc1 (stereo not drawn),5,4,-3,-38,-4,13
Cc1oc(-c2ccccc2Cl)nc1CSc1nc2c(c(=O)[nH]1)CCC2,.,.,.,.,17,.
CC(C)CCN(C(=O)Nc1ccc(Cl)cc1)C1CCN(C(C)C)CC1,.,.,.,.,-19,.
Cc1ccc(OCC(=O)N2CCCCC2)c(Br)c1,-5,97*,-97,87*,-17,-4
Cc1cc(NC(=O)CSc2nc(-c3cccs3)cc(C(F)(F)F)n2)no1,21,-6,6,-42,-13,53*
COc1ccc([N+](=O)[O-])cc1N(CC1CO1)S(=O)(=O)c1ccc(C)cc1 (stereo not drawn),.,.,.,.,1,.
O=S(=O)(NCCSc1nnc(-c2ccco2)n1-c1ccccc1)c1ccccc1,4,-86,86*,5,18,3
Cc1ccc(S(=O)(=O)N2CCN(C(=O)C3CCN(C(=O)c4ccccc4C)CC3)CC2)cc1C,.,.,.,.,43,.
CCc1nnc(NC(=O)c2ccncc2)s1,.,.,.,.,-39,.
Cn1ccc2c([N+](=O)[O-])cccc2c1=O,.,.,.,.,-4,.
SMILES,HUVEC tox TNFa,NFkB transloc inh,NFkB transloc pot,HUVEC tox IL1B,E-sel TNF inh,VCAM1 TNFa inh
Cc1cc(C)n2nc(SCC(=O)N/N=C/c3cccc(Br)c3)nc2n1,0,-136,136*,-31,14,-10
CC(C)n1c(=S)[nH]c2ccccc2c1=O,3,36*,-37,-3,.,1
CN1C(=O)C2(NCCc3c2[nH]c2ccccc32)c2ccccc21 (stereo not drawn),.,5,-5,0,12,53*
CCN1c2ccccc2-c2nc3ccccc3n2C1c1cccnc1 (stereo not drawn),-14,-10,10,-56,100*,-24
O=C(NC(=S)N(Cc1ccccc1)c1ccccn1)C1CCCCC1,.,.,.,.,-11,.
Cc1c(NC(=O)CN2CCN(c3ccccc3)CC2)c(=O)n(-c2ccccc2)n1C,12,-8,8,-16,-11,14
O=C(c1ccc(Cl)cc1)N1CCCOC1,75,1,-1,-6,-15,100*
Cc1ccc(OCc2nnc(N)s2)cc1,.,.,.,.,8,.
O=C(Cn1ncc2c1-c1ccccc1OC2)N1CCc2ccccc21,-3,1,-1,-18,.,-10
O=C(NNS(=O)(=O)c1ccc2ccccc2c1)c1cc(-c2ccccn2)nc2ccccc12,.,.,.,.,-9,.
COc1ccc(NC(=O)/C(Cl)=C(/Cl)S(=O)Cc2ccc(Cl)cc2)cn1 (stereo not drawn),.,.,.,.,100*,.
O=C(Cc1cccs1)Nc1nc(-c2ccccc2)cs1,-6,6,-6,8,.,-9
Fc1cccc(F)c1CSc1nc2ccccc2[nH]1,-30,-9,9,-12,75*,-9
CCC(=O)NC(c1ccc([N+](=O)[O-])cc1)c1c(O)ccc2ccccc12 (stereo not drawn),-8,2,-2,1,100*,5
COc1cc(CN2CCCC(C(=O)c3ccccc3SC)C2)cc(OC)c1 (stereo not drawn),.,.,.,.,-9,.
Cc1ccc(N2C(=O)C3C4C=CC(CNC(=S)Nc5ccc(F)cc5)(O4)C3C2=O)cc1 (stereo not drawn),.,.,.,.,68*,.
CCc1nc2scc(-c3cccs3)c2c(=O)o1,-17,45*,-45,8,-5,14
N#Cc1ccsc1NC(=O)COC(=O)c1cc2ccccc2cc1O,.,.,.,.,55,.
COC(=O)c1ccc(CO/N=C/c2ccc(OC)cc2)o1,.,.,.,.,4,.
COC(=O)C1=C(C)N=c2s/c(=C/c3cccs3)c(=O)n2C1c1ccc(F)cc1 (stereo not drawn),.,3,-3,-27,-12,-19
S=c1[nH]nc(-c2ccccc2Cl)n1CC1CCCO1 (stereo not drawn),-6,-23,23,70*,-14,8
COc1cc(NC(=O)Nc2cccc(C(C)=O)c2)cc(OC)c1OC,-17,8,-8,72*,-17,22
CCn1c(SCC(=O)Nc2ccc(C(=O)OC)cc2)nnc1-c1cccs1,-9,-22,22,-9,0,55*
O=C(COC(=O)c1ccccn1)c1ccc(Br)cc1,.,.,.,.,-68,.
COc1ccccc1NC(=O)CSc1nnc(-c2ccc(NC(C)=O)cc2)n1C,-11,-24,24,8,67*,-8
SMILES,HUVEC tox TNFa,NFkB transloc inh,NFkB transloc pot,HUVEC tox IL1B,E-sel TNF inh,VCAM1 TNFa inh
S=C(NCc1ccco1)N1CCC(c2nc3ccccc3o2)CC1,.,.,.,.,5,.
Cn1c(=O)[nH]c(=O)c2c1nc(CN1CCN(Cc3ccccc3)CC1)n2CC(N)=O,.,.,.,.,50*,.
CCCCN(C)CCC(=O)Nc1ccc2c(c1)CCC2,.,.,.,.,-19,.
CCNc1c2c(nc3ccccc13)CC(C)(C)CC2=O,-31,97*,-97,79*,-30,-2
Cc1ccc(-c2nn(-c3ccccc3)cc2CN(Cc2ccccc2)C(=O)c2ccco2)o1,-14,-46,46*,11,-19,2
COc1cccc(C(=O)Nc2c(C)n[nH]c2C)c1,1,-6,6,-4,.,8
O=[N+]([O-])c1ccc(Sc2nc3ccccc3o2)c([N+](=O)[O-])c1,35,-16,16,-10,38,73*
